Consider 16 compounds from PubChem BioAssay.

The test system of experiment [1] is Plasmodium falciparum Sir2 (PF13_0152, Sir2A). The experiment in a line: Plasmodium falciparum Sir2A binding compounds – biochemical, small-molecule microarray, 635 nm fluorescence, primary screen (AID 1098).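 Also: score merges spot fluorescence intensity with its signal-to-noise ratio.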 To be noted: fluorescence 635 nm, higher = more signal.
The nature of experiment [2]: probe aDKK1 binding to arrayed compounds – biochemical, biotinylated probe, 635/667 nm fluorescence, primary screen (AID 1099).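 Also: score merges 667nm spot fluorescence with signal to noise across triplicate slides; reference of the scale not given here.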 The following applies: small-molecule microarray, higher = more signal.
Experiment [3] can be described thus: probe aCHRDL2 binding to arrayed compounds – biochemical, biotinylated probe, 635/667 nm fluorescence, primary screen (AID 1100). The following applies: small-molecule microarray, higher = more signal.
Experiment [4] in a line: change in splice reporter luminescence, either direction, cell-based, HEK293, spliceosome inhibition project, primary screen (AID 1101).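 Also: HEK293 cells carrying a splicing-competent luciferase reporter gene; test concentration not given here.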 To be noted: HEK293 splicing luciferase reporter, 24 h, higher = more signal, called active from +8 up or from −8 down. (In general: Reporter assays use an easily measured gene product as a stand-in for the process of interest.)
The target of experiment [5] is Fibroblast growth factor 10 (Homo sapiens) (UniProt O15520). As to the kind of experiment: compounds binding fibroblast growth factor 10 – biochemical, small-molecule microarray, 635 nm fluorescence, primary screen (AID 1102). The following applies: FGF10 binding, fluorescence 635 nm, higher = more signal.
Experiment [6] has as its system glycogen synthase kinase-3 (GSK3A per assay name; protocol says GSK3B). The experiment in a line: compounds binding glycogen synthase kinase-3 – biochemical, small-molecule microarray, 635 nm fluorescence, GSK3A, primary screen (AID 1103). Also: the record names both GSK3A and GSK3B. The following applies: fluorescence 635 nm, higher = more signal.
For experiment [7], the target named is Epidermal growth factor receptor (Homo sapiens) (UniProt P00533). The experiment in a line: compounds binding epidermal growth factor receptor – biochemical, small-molecule microarray, 635 nm fluorescence, primary screen (AID 1104).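 Also: score merges 667 nm emission intensity with spot signal to noise over triplicate slides.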 The following applies: EGFR binding, higher = more signal.
Experiment [8] addresses Follistatin-related protein 3 (Homo sapiens) (UniProt O95633). The experiment in a line: compounds binding follistatin-related protein 3 – biochemical, small-molecule microarray, 635 nm fluorescence, primary screen (AID 1105).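 Also: score merges emission near 667 nm and signal to noise per printed spot across three slides.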 To be noted: FSTL3 binding, higher = more signal.
For experiment [9], the target named is Dickkopf-related protein 1 (Homo sapiens) (UniProt O94907). The experiment in a line: small molecules binding DKK1 protein – biochemical, small-molecule microarray, 635 nm fluorescence scan, primary screen (AID 1106).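 Also: score merges emission near 667 nm with signal to noise over three replicate slides.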 The following applies: higher = more signal.
For experiment [10], the system named is Inhibin beta A chain (activin A). As to the kind of experiment: small molecules binding activin A – biochemical, small-molecule microarray, 635 nm fluorescence scan, primary screen (AID 1107).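 Also: mouse activin A protein probed at 4.33 µg/mL on printed slides; score merges bound-protein fluorescence near 667 nm with spot signal-to-noise.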 The following applies: INHBA, higher = more signal.

Activity calls are given as the source filed them.

Chain of Dickkopf-related protein 1 (Homo sapiens) (O94907 whole entry, looked up): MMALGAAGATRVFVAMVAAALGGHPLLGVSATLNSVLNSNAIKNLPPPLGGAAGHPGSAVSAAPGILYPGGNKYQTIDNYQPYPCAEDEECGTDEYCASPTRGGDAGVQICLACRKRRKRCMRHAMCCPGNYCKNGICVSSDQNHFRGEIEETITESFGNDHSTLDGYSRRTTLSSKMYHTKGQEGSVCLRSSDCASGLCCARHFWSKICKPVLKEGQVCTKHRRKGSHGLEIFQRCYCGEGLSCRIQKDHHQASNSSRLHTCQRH
Chain of Follistatin-related protein 3 (Homo sapiens) (O95633 whole entry, looked up): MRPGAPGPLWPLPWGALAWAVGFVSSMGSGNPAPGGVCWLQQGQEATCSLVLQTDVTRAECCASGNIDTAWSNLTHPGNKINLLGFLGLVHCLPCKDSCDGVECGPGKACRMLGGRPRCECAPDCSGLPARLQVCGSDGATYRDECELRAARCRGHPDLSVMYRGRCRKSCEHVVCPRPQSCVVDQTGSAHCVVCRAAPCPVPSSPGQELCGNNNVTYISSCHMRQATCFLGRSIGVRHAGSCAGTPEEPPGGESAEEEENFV
Chain of Fibroblast growth factor 10 (Homo sapiens) (O15520 whole entry, looked up): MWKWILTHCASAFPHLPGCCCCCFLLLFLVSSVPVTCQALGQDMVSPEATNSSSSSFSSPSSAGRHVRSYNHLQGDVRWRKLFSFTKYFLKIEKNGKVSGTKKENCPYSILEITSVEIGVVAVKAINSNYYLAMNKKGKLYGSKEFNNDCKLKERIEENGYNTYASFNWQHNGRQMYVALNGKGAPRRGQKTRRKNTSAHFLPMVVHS
Chain of Epidermal growth factor receptor (Homo sapiens) (P00533 whole entry, looked up): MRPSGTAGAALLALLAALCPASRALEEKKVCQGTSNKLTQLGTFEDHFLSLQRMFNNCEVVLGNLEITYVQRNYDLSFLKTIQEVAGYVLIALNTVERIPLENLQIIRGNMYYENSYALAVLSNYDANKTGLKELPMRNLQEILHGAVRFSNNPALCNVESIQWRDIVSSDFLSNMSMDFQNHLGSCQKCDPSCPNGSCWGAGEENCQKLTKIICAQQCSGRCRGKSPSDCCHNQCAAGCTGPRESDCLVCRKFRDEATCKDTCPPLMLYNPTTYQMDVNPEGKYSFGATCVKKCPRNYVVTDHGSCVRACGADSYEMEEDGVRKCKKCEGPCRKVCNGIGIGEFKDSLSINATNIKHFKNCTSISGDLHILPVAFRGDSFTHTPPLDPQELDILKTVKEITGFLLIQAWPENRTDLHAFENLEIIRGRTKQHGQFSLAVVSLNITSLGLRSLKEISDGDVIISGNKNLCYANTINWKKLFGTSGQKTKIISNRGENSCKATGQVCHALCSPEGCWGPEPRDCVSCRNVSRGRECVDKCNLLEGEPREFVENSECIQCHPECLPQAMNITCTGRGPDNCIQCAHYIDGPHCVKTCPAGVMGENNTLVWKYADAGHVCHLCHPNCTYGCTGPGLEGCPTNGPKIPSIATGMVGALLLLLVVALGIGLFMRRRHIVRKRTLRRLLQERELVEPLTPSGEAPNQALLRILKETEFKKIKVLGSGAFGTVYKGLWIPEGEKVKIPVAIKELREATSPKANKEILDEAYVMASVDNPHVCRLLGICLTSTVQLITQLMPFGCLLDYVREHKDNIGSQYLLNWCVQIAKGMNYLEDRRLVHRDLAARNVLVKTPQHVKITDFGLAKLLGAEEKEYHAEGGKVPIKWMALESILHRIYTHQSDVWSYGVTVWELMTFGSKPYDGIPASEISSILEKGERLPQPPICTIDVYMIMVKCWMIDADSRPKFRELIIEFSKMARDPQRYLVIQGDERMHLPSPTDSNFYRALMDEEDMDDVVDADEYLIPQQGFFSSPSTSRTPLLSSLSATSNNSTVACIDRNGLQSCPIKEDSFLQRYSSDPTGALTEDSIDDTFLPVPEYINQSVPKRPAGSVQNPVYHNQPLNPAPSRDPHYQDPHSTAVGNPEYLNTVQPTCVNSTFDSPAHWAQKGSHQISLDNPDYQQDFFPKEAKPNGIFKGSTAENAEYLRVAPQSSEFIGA

On to `CC(C)[Si](C#C[Si](C(C)C)(C(C)C)C(C)C)(O[C@H](C)c1cn(Cc2cccc(Cl)c2)nn1)C(C)C`, for which the composite z-score in experiment [1] was 0.259; in experiment [2], -0.493; in experiment [3] it was -0.578; in experiment [5] it was 0.539; in experiment [6], 1.14; in [7], 0.863. The composite z-score is 0.433 in [8], 0.459 in [9] and -0.33 in experiment [10]. Also, the z-score in experiment [4] is -0.589 (inactive).
In the case of `C=CCOc1ccc([C@@H]2CC=C(C(=O)OCC)[C@H](c3cccc(Br)c3)N2S(=O)(=O)c2ccc(C)cc2)cc1`, the composite z-score was 0.251 in experiment [1]; 0.735 in experiment [2]; 1.04 in experiment [3]; 0.248 in experiment [5]; -1.11 in [6]; -0.0936 in [7]. Besides, the composite z-score came out at 0.167 in experiment [8], 0.644 in experiment [9] and 1.46 in experiment [10]. The z-score in experiment [4] is -0.776 (inactive).
Take `O=C(CS)NCCCCCNC(=O)[C@@H]1C[C@@H]2C(=O)N3CCC[C@H]3C(=O)N2[C@@H]1c1ccc(O)cc1`: the composite z-score in [1] was found to be 0.847; in [2] it was 0.233; in experiment [3] it was 0.61; in experiment [5], 0.598; in experiment [6], 1.14; in experiment [7], 0.128. In addition, the figures for the composite z-score in [8], in experiment [9] and in experiment [10] were 0.0144, 0.219 and 0.0603, respectively. For the same compound, in [4], the z-score was 0.466 (inactive).
On to `Cc1ccc(S[C@]2(C(=O)NCCN3CCOCC3)CC(=O)N(C3Cc4ccccc4C3)[C@@H]2c2ccc(CO)cc2)cc1`, for which the composite z-score was 1.48 in experiment [1]; 0.0662 in experiment [2]; 0.64 in experiment [3]; -0.644 in [5]; -1.2 in experiment [6]; -1 in experiment [7]. The composite z-score in [8] was -0.804; in experiment [9], -0.866; in experiment [10], 0.345. Besides, the z-score in [4] was -0.0221 (inactive).
For the compound `CO[C@H]1O[C@H](CO)[C@@H](OC(=O)Nc2cccc(F)c2)[C@H](OC(=O)Nc2ccc3c(c2)OCO3)[C@H]1OC(=O)Nc1ccc2c(c1)OCO2`, the composite z-score in experiment [1] came to 0.932; in experiment [2] it was 0.0673; in experiment [3], 0.307; in experiment [5], 0.693; in experiment [6], 0.26; in experiment [7], 0.199. For the same compound, the figures for the composite z-score in experiment [8], in experiment [9] and in experiment [10] were 0.55, 0.177 and 0.674, respectively. The z-score in experiment [4] was -0.197 (inactive).
Regarding `O=C(C=C(CC(O)c1cccc(Cl)c1)OCCF)OCCF` (stereo not given), the composite z-score was 1.87 in experiment [1]; 0.558 in [2]; 0.913 in [3]; -0.357 in [5]; -0.571 in experiment [6]; -0.737 in experiment [7]. Moreover, the composite z-score in [8] was -0.863; in experiment [9], -0.735; in [10], 1.31. Besides, the z-score in [4] is -0.985 (inactive).
As to `CCCCC(=C=CC[C@H](O)c1cccc(OCCO)c1)C[C@H](O)COCc1ccccc1`, the composite z-score in experiment [1] was 0.766; in [2], -0.31; in [3], -0.053; in experiment [5], 0.688; in experiment [6], -0.207; in experiment [7] it was -0.572. For the same compound, the composite z-score in experiment [8] was -0.117; in [9] it was -0.627; in experiment [10], 0.58. Besides, the z-score in [4] is -0.992 (inactive).
As to `CC(C)(C)OC(=O)CC[C@]1(C(=O)O)COC(c2ccc(OCCCO)cc2)=N1`, the composite z-score in [1] is 0.337; in experiment [2], 0.768; in [3], 0.553; in [5], -0.577; in [6], -0.69; in experiment [7] it was -0.609. The composite z-score in experiment [8] is -1.2; in [9], -1.51; in experiment [10], 0.469. Further, in experiment [4], the z-score is 0.14 (inactive).
For the compound `CN(C)C(=O)[C@@]1(CCS(=O)(=O)c2ccccc2)N=C(c2ccc(OCCCO)cc2)O[C@H]1c1ccccc1CN=[N+]=[N-]`, the composite z-score in experiment [1] came out at 1.02; in [2] it was 0.182; in experiment [3] it was 0.286; in [5] it was 1.41; in [6], 1.36; in experiment [7], 0.27. The composite z-score was determined as 0.922 in [8], 0.52 in experiment [9] and 0.69 in experiment [10]. Also, the z-score in [4] was -0.863 (inactive).
As to `C[N+](C)(C)CCCCNC(=O)[C@H]1C[C@H]2C(=O)NCC(=O)N2[C@H]1c1ccc(O)cc1`, the composite z-score in [1] is 1.29; in experiment [2], 0.0645; in experiment [3] it was -0.31; in experiment [5], 1.42; in experiment [6] it was 1.35; in experiment [7] it was 1.12. Moreover, the results for the composite z-score in experiment [8], in [9] and in experiment [10] were 1.44, 1.47 and 0.952, respectively. For the same compound, the z-score in [4] is -1.01 (inactive).
With `C#CCOC(=O)N[C@H](C=CCCCC)c1ccccc1`, the composite z-score in experiment [1] was -0.257; in [2] it was 0.326; in [3], 0.942; in [5], 0.605; in experiment [6], 0.35; in [7], 0.241. For the same compound, the figures for the composite z-score in experiment [8], in experiment [9] and in experiment [10] were -0.484, -0.352 and 0.983, respectively. Moreover, in experiment [4], the z-score was -0.341 (inactive).
Consider `C=CCN1C(=O)[C@@]2(O[C@@H](CCn3cc([C@H](O)c4ccccc4)nn3)[C@H]([Si](C)(C)c3ccc(OC)cc3)[C@H]2C)c2cc(NC(=O)c3ccc(OC)cc3)ccc21`, for which the composite z-score was 0.185 in experiment [1]; 0.041 in experiment [2]; 0.143 in experiment [3]; -0.0229 in experiment [5]; 0.0579 in [6]; -0.128 in [7]. The composite z-score in experiment [8] amounted to 0.382; in [9] it was 0.183; in experiment [10], 1.07. Also, the z-score in [4] was -0.345 (inactive).
Turning to `COCCCNC(=O)[C@@H]1c2ccccc2C(=O)N(Cc2cc(F)cc(C(F)(F)F)c2)[C@H]1c1ccc(CO)cc1`, the composite z-score in experiment [1] is 1.69; in experiment [2], -0.0674; in experiment [3], 0.998; in experiment [5] it was -1.38; in experiment [6], -1.72; in experiment [7], -1.47. Besides, the composite z-score in experiment [8] was -1.13; in [9] it was -1.35; in experiment [10], -0.104. In addition, in experiment [4], the z-score was -0.0265 (inactive).
With `CC(=O)NCCCC[C@@H]1NC(=O)[C@H]2C[C@@H](C(=O)NCCCCCN)[C@@H](c3cccc(OCCO)c3)N2C1=O`, the composite z-score was 0.878 in experiment [1]; -0.0159 in experiment [2]; 0.366 in experiment [3]; 0.757 in [5]; 0.4 in experiment [6]; 0.103 in experiment [7]. Besides, the composite z-score in experiment [8] stood at 0.0957; in experiment [9], 0.142; in experiment [10], 0.602. For the same compound, the z-score in experiment [4] was -1.77 (inactive).
Take `CCOC(=O)C1=CCC(c2cccc(Cl)c2)O1` (stereo not given): the composite z-score in experiment [1] was 0.355; in experiment [2], 0.14; in experiment [3] it was -0.0411; in experiment [5], 0.235; in [6], 0.0617; in experiment [7] it was -0.62. The figures for the composite z-score in [8], in [9] and in experiment [10] were -0.275, -0.504 and 0.154, respectively. Besides, the z-score in [4] is -1.29 (inactive).
For the compound `CC(C)CNC(=O)[C@@]1(c2ccc([N+](=O)[O-])cc2)CC(=O)N(C(C)C)[C@@H]1c1ccc(CO)cc1`, the composite z-score in [1] was 0.832; in [2], -0.258; in experiment [3], 1.08; in [5], -1; in experiment [6], -1.02; in experiment [7], -0.362. Besides, the values for the composite z-score in [8], in experiment [9] and in experiment [10] were -0.129, -1.59 and 0.07, respectively. Also, the z-score in experiment [4] was -0.372 (inactive).
